MBD2 DNA inh: blocks human MBD2 binding to methylated DNA | Q9UBB5 | TR-FRET, MBD2 binding to methylated oligonucleotide | inhibition, % at 4.4 µM | 370,000 compounds, 0.31% hits | AID 686964; in the data active = inhibition above about 13%
LEDGF integ inh: blocks HIV-1 LEDGF/p75-dependent DNA integration; TR-FRET IN-LEDGF/p75 DNA integration, Eu/Cy5; inhibition, % at 3.7 µM; 370,000 compounds, 0.64% hits; AID 743269;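 active = inhibition above the screen-wide mean plus 3 SD, cut at about 13% in these data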;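 also: signal is the Cy5 over europium emission ratio at 671 and 618 nm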
UHRF1 MBD2 ctr: human UHRF1 methylated DNA binding inhibitors; UHRF1 binding to methylated oligo, TR-FRET; inhibition, % at 4.4 µM; 370,000 compounds, 0.75% hits; AID 687016; in the data active = inhibition above about 21%;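 also: UHRF1 SRA domain binding a hemimethylated CpG hairpin DNA probe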
PG9 binder: small molecules binding HIV-1 gp120 antibody PG9; inhibition, % at 6.7 µM; TR-FRET gp120-PG9 antibody binding; 360,000 compounds, 0.43% hits; in the data active = inhibition above about 8.5%
rCAG binder: molecules binding r(CAG) RNA repeats; r(CAG) RNA repeat, TO-PRO-1 dye displacement fluorescence; inhibition, % at 3 µM; 370,000 compounds, 1.3% hits; AID 651821;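 active = inhibition above the plate cutoff, the mean of all test compounds on that plate plus 3 SD, cut at about 35% in these data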;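 also: higher means more dye released from RNA so lower well fluorescence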
DNMT1 inh: blocks human DNA methyltransferase DNMT1. P26358. DNMT1 molecular beacon, Hinp1I cleavage, fluorescence. inhibition (reported as % activation of signal), % at 10 µM. 360,000 compounds, 0.83% hits; in the data active = inhibition above about 50%
PG9 bind confirm: confirmation of small molecules binding HIV-1 gp120 antibody PG9; TR-FRET PG9 antibody binding, biochemical; inhibition, % at 6.7 µM; 1,500 compounds, 90% hits; shares compounds with PG9 binder; in the data active = inhibition above about 9%
PGV04 counter: PGV04 control antibody binding, counter-screen | shares compounds with PG9 binder | 1,500 compounds, 95% hits | TR-FRET PGV04 antibody-gp120 binding, biochemical | inhibition, % at 6.7 µM; in the data active = inhibition above about 9.5%
PG9 bind DR: PG9 antibody binding, dose response | shares compounds with PG9 binder | TR-FRET PG9 antibody-gp120 binding inhibition | IC50, µM | 95 tested, under 10 active | AID 651848; in the data active = IC50 below about 10 µM
PGV04 DR counter: binds control antibody PGV04 in PG9 counter-screen | shares compounds with PG9 binder | TR-FRET binding to control antibody PGV04 | IC50, µM | 95 compounds, 20% hits | AID 651937
PG126 binding DR: counter-screen for PG9 binders: binding to control antibody PG126 | shares compounds with PG9 binder | TR-FRET binding to antibody PG126, counterscreen | IC50, µM | 95 compounds, 20% hits
Each line names hits and unclear results; the compound was inactive in the other large screens (follow-up assays come after a bar, where shown). This is a sample that favours compounds with a hit; in the whole collection about 3.5% have one here. Rule as the data show it, unless noted: active = IC50 below about 9 µM; inactive = the rest.

CC1=CC(=C(C#N)C#N)C=C(C)N1Cc1ccc(Cl)cc1	PG9 binder 19 | PG9 bind confirm 24 | PGV04 counter 31
CCCn1c(=O)n(C)c(=O)c2c(SCC(=O)Nc3cc(C)on3)nc(C(C)(C)C)nc21	none
CCOC(=O)c1c(C)[nH]c(C(=O)CSc2nccc(C)n2)c1C	PG9 binder 22 | PG9 bind confirm 24 | PGV04 counter 41
CCOC(=O)COc1cccc2c(=O)n(CC(=O)N3CCc4ccccc43)ccc12	PG9 binder 14 | PG9 bind confirm 21 | PGV04 counter 25
Cc1cc(Cl)c2oc(C(=O)N(C)C3CCOC3)c(C)c2c1 (stereo unspecified)	none
CC(C)(C)OC(=O)NCc1ccc(NC(=O)c2nc[nH]c2C(=O)NCCCCCCNC(=O)c2[nH]cnc2C(=O)Nc2ccc(CNC(=O)OC(C)(C)C)cc2)cc1	none
Cc1ccc(OCCC(=O)OCC(=O)c2ccc3c(c2)NC(=O)CO3)cc1	PG9 binder 27 | PG9 bind confirm 20 | PGV04 counter 38
Nc1[nH]c(C(=O)c2ccccc2)c(-c2ccccc2)c1C(=O)NCCc1c[nH]c2ccccc12	none (no result: DNMT1 inh)
O=c1[nH]c(SCCOc2ccccc2)nc2ccccc12	PG9 binder 40 | PG9 bind confirm 33 | PGV04 counter 52
O=C(Nc1ccc(F)cc1)c1ccc(COc2ccccc2)cc1	PG9 binder 9.6 | PG9 bind confirm 46.4 | PGV04 counter 55.8
CCCC(=Nc1ccccc1)C1=C(O)C(C(=O)OC)C(C)(C)CC1=O (stereo unspecified)	none
O=C(CCCn1c(=S)[nH]c2cc3c(cc2c1=O)OCO3)NCc1ccccc1Cl	PG9 binder 18.7 | PG9 bind confirm 21.3 | PGV04 counter 20.8 | PG9 bind DR inactive | PGV04 DR counter inactive | PG126 binding DR inactive
COc1cc(OC)cc(-c2c(Sc3ccccc3)c3cc(-c4ccc(OC)nc4)ccc3n2C)c1	none (no result: DNMT1 inh)
COC(=O)C[C@@H]1CC[C@H](NC(=O)Nc2ccc(OC)cc2)[C@@H](CO)O1	none (no result: DNMT1 inh)
CC(=O)c1cccc(NC(=O)CNC(=O)c2sc3ccccc3c2Cl)c1	PG9 binder 15 | PG9 bind confirm 17 | PGV04 counter 41
CCCCCN1CCCCC(NC(=O)CSc2ccccc2)C1=O (stereo unspecified)	none (no result: PG9 binder, DNMT1 inh)
CCCCOc1cccc(C2/C(=C(\O)c3ccc4c(c3)OCCO4)C(=O)C(=O)N2CCN2CCOCC2)c1 (stereo unspecified)	PG9 binder 10 | PG9 bind confirm 18 | PGV04 counter 31
COc1cc2cc(C(=O)N(C)Cc3ccccc3)[nH]c2cc1OC	PG9 binder 15.6 | PG9 bind confirm 14.7 | PGV04 counter 21.6
CC(C)CN1C(=O)C[C@@]2(C(=O)N(C)c3ccc(NC(=O)c4cc(F)ccc4F)cc32)C1c1ccccc1 (stereo partly specified)	none (no result: PG9 binder, DNMT1 inh)
O=NN(Cc1cccnc1)Cc1cccnc1	none
COc1ccc2nc(SC)c(C#N)cc2c1	PG9 binder 13 | PG9 bind confirm 26 | PGV04 counter 58
CCN(C(=O)c1cc2c(=O)[nH]c3ccc(C)cc3c2s1)c1ccccc1C	none
COc1cc2[nH]c(=S)n(NC(=O)c3ccccc3)c(=O)c2cc1OC	PG9 binder 16 | PG9 bind confirm 18 | PGV04 counter 16 | PG9 bind DR inactive | PGV04 DR counter inactive | PG126 binding DR inactive
Cc1ncc(CN2CCC(C(=O)Nc3cccc(-c4cscn4)c3)CC2)cn1	none
Cc1nc(SCC(=O)NCc2ccccc2)c2c(=O)n(C)c(=O)n(C)c2n1	PG9 binder 14 | PG9 bind confirm inactive | PGV04 counter inactive
Cc1cc(SCC(=O)NC2CC2)nc2ccccc12	PG9 binder 11.0 | PG9 bind confirm 12.4 | PGV04 counter 15.8

Bioassay records: PubChem BioAssay, several laboratories
